Measurements: the antibiotic and cytotoxicity screens of Wong et al. (2023)
About 1,500 (3.8%) of roughly 39,000 compounds were called active. Only a selection was taken, and actives are over-represented in it overall.

What follows are molecules tested on HSkMC (human skeletal muscle cells) (assay: cytotoxicity call (relative viability < 0.9)). Conditions: 10 µM.
With `Cc1noc(C)c1NC(=O)N(C)C[C@@H]1Oc2c(NS(C)(=O)=O)cccc2C(=O)N([C@H](C)CO)C[C@H]1C` the cytotoxicity call was “inactive”. With `Nc1ncnc2c1ncn2[C@@H]1O[C@H](COP(=O)(O)O)[C@@H](O)[C@H]1O` the cytotoxicity call was “inactive”. In the case of `COc1ccc2c3c([nH]c2c1)[C@@H](CO)N(C[C@]13CN(Cc2cc(on2)-c2ccccc2)C1)C(=O)Nc1ccc(cc1)F`, the cytotoxicity call is reported as “inactive”. In the case of `COc1cccc(S(=O)(=O)N(C)C[C@H]2Oc3ncc(Br)cc3C(=O)N([C@H](C)CO)C[C@H]2C)c1`, the cytotoxicity call is reported as “inactive”. In the case of `C[C@@H]1CN([C@H](C)CO)C(=O)c2cccc(NC(=O)Nc3ccc(F)cc3)c2O[C@@H]1CN(C)C(=O)Nc1ccc(C(F)(F)F)cc1`, the cytotoxicity call is reported as “inactive”. In the case of `C[C@H](CO)N1C[C@H](C)[C@H](CN(C)S(=O)(=O)c2cn(C)cn2)Oc2ncc(C3=CCCC3)cc2C1=O`, the cytotoxicity call is reported as “inactive”. In the case of `COc1ccc(S(=O)(=O)N(C)C[C@@H]2OCCCC[C@H](C)Oc3ccc(NC(=O)Nc4ccccc4)cc3C(=O)N([C@@H](C)CO)C[C@@H]2C)cc1`, the cytotoxicity call is reported as “inactive”. With `Cc1noc(C)c1S(=O)(=O)Nc1ccc2c(c1)C(=O)N([C@@H](C)CO)C[C@@H](C)[C@@H](CN(C)CC1CCCCC1)OCCCC[C@H](C)O2` the cytotoxicity call was “inactive”. `C[C@@H]1CN([C@@H](C)CO)C(=O)c2cccc(NC(=O)NC3CCCCC3)c2O[C@@H]1CN(C)C(=O)Nc1ccc(C(F)(F)F)cc1` was tested, and the cytotoxicity call was “active”. With `C[C@H]1CN([C@@H](C)CO)C(=O)c2cccc(NC(=O)Nc3ccc(F)cc3)c2O[C@@H]1CN(C)Cc1ccc(-c2ccccc2)cc1` the cytotoxicity call was “inactive”. `O=c1c(O)cc(C2Oc3cc(O)cc(O)c3CC2O)cc2c(C3Oc4cc(O)cc(O)c4CC3O)cc(O)c(O)c12` (stereo not drawn) was tested, and the cytotoxicity call was “inactive”. `Cc1cc(-c2ccc(N=Nc3ccc4c(S(=O)(=O)[O-])cc(S(=O)(=O)[O-])c(N)c4c3O)c(C)c2)ccc1N=Nc1ccc2c(S(=O)(=O)[O-])cc(S(=O)(=O)[O-])c(N)c2c1O.[Na+].[Na+].[Na+].[Na+]` was tested, and the cytotoxicity call was “active”. In the case of `COc1ccc(NC(=O)Nc2ccc3c(c2)CC(=O)N([C@@H](C)CO)C[C@H](C)[C@@H](CN(C)Cc2ccc(Oc4ccccc4)cc2)O3)cc1`, the cytotoxicity call is reported as “inactive”. `Cc1cc(C(=O)Nc2cccc3c2O[C@H](CN(C)S(=O)(=O)c2ccc(F)cc2)[C@H](C)CN([C@H](C)CO)C3=O)n(C)n1` was tested, and the cytotoxicity call was “inactive”. For `COc1ccc(S(=O)(=O)Nc2ccc3c(c2)C(=O)N([C@H](C)CO)C[C@H](C)[C@H](CN(C)S(=O)(=O)c2ccc(Cl)cc2)OCCCC[C@H](C)O3)cc1`, the cytotoxicity call was “inactive”. In the case of `Cc1noc(C)c1S(=O)(=O)N(C)C[C@@H]1Oc2ccc(NC(=O)C3CC3)cc2CC(=O)N([C@@H](C)CO)C[C@H]1C`, the cytotoxicity call is reported as “inactive”. For `C[C@@H]1CN([C@H](C)CO)C(=O)c2cccc(NC(=O)C3CCCCC3)c2O[C@@H]1CN(C)C(=O)Nc1ccc(C(F)(F)F)cc1`, the cytotoxicity call was “inactive”. `C[C@@H]1CN([C@H](C)CO)C(=O)Cc2cc(NS(=O)(=O)c3ccccc3)ccc2O[C@H]1CN(C)Cc1ccc(Cl)c(Cl)c1` was tested, and the cytotoxicity call was “active”. `C[C@@H]1CN([C@@H](C)CO)C(=O)c2cc(C#CC3(O)CCCC3)cnc2O[C@@H]1CN(C)C(=O)CN(C)C` was tested, and the cytotoxicity call was “inactive”. For `C[C@H](CO)N1C[C@H](C)[C@@H](CN(C)C(=O)Nc2ccc(F)cc2)Oc2ccc(NC(=O)Nc3ccc(C(F)(F)F)cc3)cc2CC1=O`, the cytotoxicity call was “inactive”. For `COc1ccc(CN(C)C[C@@H]2OCCCC[C@@H](C)Oc3ccc(NC(=O)Nc4cccc5ccccc45)cc3C(=O)N([C@@H](C)CO)C[C@H]2C)cc1`, the cytotoxicity call was “active”. In the case of `Cc1noc(C)c1S(=O)(=O)Nc1cccc2c1O[C@@H](CN(C)S(=O)(=O)c1ccc(Cl)cc1)[C@@H](C)CN([C@H](C)CO)C2=O`, the cytotoxicity call is reported as “inactive”. `C[C@H]1CN([C@@H](C)CO)C(=O)Cc2cc(NC(=O)Cc3ccccc3)ccc2O[C@@H]1CN(C)Cc1ccc(C(F)(F)F)cc1` was tested, and the cytotoxicity call was “active”. For `C[C@H](CO)N1C[C@H](C)[C@@H](CN(C)Cc2ccc(-c3ccccc3)cc2)Oc2ccc(NS(=O)(=O)c3ccc(F)cc3)cc2CC1=O`, the cytotoxicity call was “inactive”. `C[C@H]1CN([C@@H](C)CO)C(=O)c2ccccc2-c2ccccc2CO[C@H]1CN(C)Cc1ccc(C(F)(F)F)cc1` was tested, and the cytotoxicity call was “inactive”. `C[C@H](CO)N1C[C@H](C)[C@H](CN(C)S(C)(=O)=O)Oc2ccc(NC(=O)Nc3ccccc3)cc2CC1=O` was tested, and the cytotoxicity call was “active”. With `CC(C)=CCc1c2c(c3occ(-c4ccc(O)cc4)c(=O)c3c1O)C=CC(C)(C)O2` the cytotoxicity call was “inactive”. `Cc1noc(C)c1S(=O)(=O)N(C)C[C@@H]1OCCCC[C@@H](C)Oc2ccc(NC(=O)Nc3ccccc3)cc2C(=O)N([C@@H](C)CO)C[C@@H]1C` was tested, and the cytotoxicity call was “inactive”. `CCCCC(=O)OCC(=O)[C@]1(O)Cc2c(O)c3c(c(O)c2[C@@H](O[C@H]2C[C@H](NC(=O)C(F)(F)F)[C@H](O)[C@H](C)O2)C1)C(=O)c1c(OC)cccc1C3=O` was tested, and the cytotoxicity call was “active”. With `O=C(C[C@@H]1C[C@H]2c3cc(NC(=O)c4ccc5c(c4)OCO5)ccc3O[C@H]2[C@@H](CO)O1)NCc1ccc(Oc2ccccc2)cc1` the cytotoxicity call was “inactive”. With `C[C@H](CO)N1C[C@H](C)[C@H](CN(C)C(=O)Nc2ccc(C(F)(F)F)cc2)Oc2ccc(NC(=O)Nc3ccc(C(F)(F)F)cc3)cc2C1=O` the cytotoxicity call was “inactive”. For `C[C@@H]1O[C@@H](O[C@H]2[C@H](OC(=O)[C@]34CCC(C)(C)C[C@H]3C3=CC[C@H]5[C@@]6(C)CC[C@H](O[C@@H]7O[C@H](CO)[C@@H](O)[C@H](O)[C@H]7O)C(C)(C)[C@@H]6CC[C@@]5(C)[C@]3(C)C[C@H]4O)OC[C@H](O)[C@@H]2O)[C@H](O)[C@H](O[C@@H]2OC[C@H](O)[C@H](O)[C@H]2O)[C@H]1O[C@@H]1OC[C@@H](O)[C@H](O[C@@H]2OC[C@H](O)[C@H](O)[C@H]2O)[C@H]1O`, the cytotoxicity call was “inactive”. `C[C@@H]1CCCCO[C@@H](CN(C)Cc2ccc(Cl)c(Cl)c2)[C@@H](C)CN([C@@H](C)CO)C(=O)c2cc(NC(=O)Nc3ccc4c(c3)OCO4)ccc2O1` was tested, and the cytotoxicity call was “active”. In the case of `CC1(C)CC(=O)c2c(C(F)(F)F)nn(-c3ccc(C(N)=O)c(O[C@H]4CC[C@H](N)CC4)c3)c2C1`, the cytotoxicity call is reported as “inactive”. In the case of `CC(C)NC(=O)Nc1ccc2c(c1)CC(=O)N([C@@H](C)CO)C[C@@H](C)[C@@H](CN(C)Cc1ccc3c(c1)OCO3)O2`, the cytotoxicity call is reported as “inactive”. In the case of `CN1CCN(C(=O)C[C@H]2C[C@H]3c4cc(NC(=O)c5ccc6c(c5)OCO6)ccc4O[C@H]3[C@@H](CO)O2)CC1`, the cytotoxicity call is reported as “inactive”. In the case of `C[C@@H]1CN([C@H](C)CO)C(=O)c2cc(NC(=O)Nc3ccccc3)ccc2O[C@H]1CN(C)C(=O)Nc1cccc2ccccc12`, the cytotoxicity call is reported as “inactive”. With `CN(C)CCO[C@@H]1CC[C@@H]2[C@H]1OCCN2S(C)(=O)=O` the cytotoxicity call was “inactive”. With `C[C@H]1CN([C@@H](C)CO)C(=O)Cc2cc(NC(=O)c3ccncc3)ccc2O[C@@H]1CN(C)S(=O)(=O)c1cn(C)cn1` the cytotoxicity call was “inactive”. For `C[C@H](CO)N1C[C@H](C)[C@H](CN(C)C(=O)Nc2cccc3ccccc23)Oc2c(NC(=O)NC3CCCCC3)cccc2C1=O`, the cytotoxicity call was “inactive”. With `C[C@@H]1CN([C@H](C)CO)C(=O)c2cccc(NS(=O)(=O)c3ccc(Cl)cc3)c2O[C@@H]1CN(C)C(=O)Nc1ccc(C(F)(F)F)cc1` the cytotoxicity call was “active”. For `C[C@@H]1CN([C@@H](C)CO)C(=O)c2cccc(NC(=O)Nc3ccccc3)c2O[C@H]1CN(C)Cc1ccc(-c2ccccc2)cc1`, the cytotoxicity call was “active”. With `C[C@@H]1CN([C@@H](C)CO)S(=O)(=O)c2ccc(-c3cncnc3)cc2O[C@@H]1CN(C)C(=O)C1CCCCC1` the cytotoxicity call was “inactive”. In the case of `C[C@H]1CN([C@@H](C)CO)C(=O)c2cc(NC(=O)Nc3ccc(C(F)(F)F)cc3)ccc2O[C@@H]1CN(C)CC1CCCCC1`, the cytotoxicity call is reported as “inactive”. For `C[C@H](CO)N1C[C@H](C)[C@@H](CN(C)C(=O)NC2CCCCC2)Oc2c(NC(=O)C3CC3)cccc2C1=O`, the cytotoxicity call was “inactive”. In the case of `C[C@H]1CCCCO[C@H](CN(C)C(=O)Nc2ccc(F)cc2)[C@@H](C)CN([C@@H](C)CO)C(=O)c2cc(NC(=O)Nc3ccc(F)cc3)ccc2O1`, the cytotoxicity call is reported as “inactive”. In the case of `COc1ccc2c3c(n(c2c1)C)[C@H](CO)N(C[C@]13CCN(CC1)C(=O)CN(C)C)S(=O)(=O)C`, the cytotoxicity call is reported as “inactive”.
